Calls of active or inactive are those of the source.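 How the source made its calls: active means cell survival after UV exposure 2 SD above solvent-only control wells at 10 µM, confirmed on one or two repeats; inactive means the rest.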

A short description of this assay: cell survival after pyrene fatty acid photosensitization – ZR-82 cells, Analyticon library, screen 2, phospholipid biosynthesis inhibitor project, primary screen (AID 1347383).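 Further: survival reflects blocked phospholipid synthesis cutting uptake of the phototoxic fatty acid; compound and fatty acid exposure 3 h then viability read next day.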 Particulars: ZR-82 CHO cells, pyrene-fatty acid UV killing, CellTiter Blue, at 10 µM; peroxisome-deficient CHO-K1 variant, with DGAT-1, DGAT-2 and ACAT inhibitors unless noted.
Turning to `COc1cc(C2c3cc4c(c(O)c3CC3COC(=O)C32)OCO4)cc(OC)c1O` (stereo not drawn), the outcome was “inactive [setting not given]”. To `Oc1cc(O)cc(/C=C/c2ccc(O)cc2O)c1` belongs “inactive”. To `C/C=C(\C)[C@H](O)[C@H](C)/C=C(C)/C=C/C/C(C)=C/Cc1[nH]c(OC)c(OC)c(=O)c1C` belongs “inactive”; to `CCCCCCCCCCCCCCCc1cccc(O)c1O`, “inactive”; to `COc1ccc(C23CCC(=O)C=C2N(C)CC3)cc1OC` (stereo not drawn), “inactive”. Consider `CC(=O)O[C@H]1C(=O)[C@]2(C)C(O)C[C@H]3OC[C@@]3(OC(C)=O)[C@H]2[C@H](OC(=O)c2ccccc2)[C@]2(O)C[C@H](O)C(C)=C1C2(C)C` (stereo partly drawn), for which the outcome was inactive.

Turning to `C[C@@]1(C(=O)O)CC[C@]2(C)CC[C@]3(C)C4=CC(=O)c5cc(O)c(O)cc5[C@]4(C)CC[C@@]3(C)[C@@H]2C1`, the outcome was inactive.

In the case of `CC#CC#Cc1ccc(C#CC(O)COC(C)=O)s1` (stereo not drawn), the result was inactive. The entry for `CCC1C2CC3C4N(C)c5ccccc5C45CC(C2C5O)N3C1O` (stereo not drawn) is “inactive [setting not given]”; for `CO[C@H]1[C@H](O)[C@H](O[C@H]2CC[C@]3(C)C4CC[C@]5(C)[C@H](C6=CC(=O)OC6)CC[C@]5(O)C4CC[C@@H]3C2)O[C@@H](C)[C@@H]1O` (stereo partly drawn) it is “inactive”. The entry for `COC1CC(O[C@H]2CC[C@]3(C)C4CC[C@]5(C)[C@@H](C6=CC(=O)OC6)CC[C@]5(O)[C@@H]4CC[C@]3(O)C2)OC(C)C1O` (stereo partly drawn) is “inactive”.

Regarding `CC1(C)OC1COc1c2occc2cc2ccc(=O)oc12` (stereo not drawn), the result was inactive. The entry for `COc1cc2c(cc1OC)[C@@]13CCN4CC5=CCO[C@H]6CC(=O)N2[C@H]1[C@H]6[C@H]5C[C@H]43` is “inactive [setting not given]”; for `CC(=O)NCCc1c[nH]c2ccccc12` it is “inactive [setting not given]”; for `C=CC(C)(C)c1cc2c(O)c3c(c(C(C)(C)C=C)c2oc1=O)OC(C)(C)C=C3` it is “inactive”.

Take `OCC(O)Cc1ccc2c(c1)OCO2` (stereo not drawn): the outcome is “inactive [setting not given]”. To `C=C(C)[C@H]1CCC(C)=C[C@@H]1c1c(O)cc(CCCCC)c(C(=O)O)c1O` belongs “inactive”; to `C[C@H]1O[C@@H](O[C@H]2CC[C@]3(C=O)C4CC[C@]5(C)[C@@H](C6=CC(=O)OC6)CC[C@]5(O)[C@@H]4CC[C@]3(O)C2)C[C@@H](O)[C@@H]1O` (stereo partly drawn), “inactive”; to `C[C@]12CC[C@H](O[C@@H]3O[C@H](CO)[C@@H](O)[C@H](O)[C@H]3O)CC1CC[C@@H]1C2CC[C@]2(C)[C@@H](C3=CC(=O)OC3)CC[C@]12O` (stereo partly drawn), “inactive”.

Regarding `CO[C@@H]1[C@@H](O)[C@H](C)O[C@@H](O[C@H]2CC[C@]3(C)C4CC[C@]5(C)[C@H](C6=CC(=O)OC6)CC[C@]5(O)C4CC[C@@H]3C2)[C@H]1OC(C)=O` (stereo partly drawn), the outcome was inactive. In the case of `C=C1C(=O)CC2OC2(C)CC2OC(=O)C(=C)C2C(O)C1OC(=O)/C(C)=C\C` (stereo not drawn), the outcome was inactive.

Consider `CO[C@@H]1[C@H](O)[C@@H](O[C@@H]2C[C@H]3CC[C@@H]4C(CC[C@]5(C)[C@@H](C6=CC(=O)OC6)CC[C@]45O)[C@@]3(C)[C@H](O)C2)O[C@H](C)[C@@H]1O` (stereo partly drawn), for which the result was inactive.

`CC[C@H]1CN2CC[C@H]1C[C@@H]2[C@@H](O)c1ccnc2ccc(OC)cc12`: the result was inactive. To `COc1ccc(/C=C/c2cc(O)cc(O)c2)cc1` belongs “inactive [setting not given]”; to `CCC1CC2CN3CCc4c([nH]c5ccccc45)C(C(=O)OC)(C2)C13` (stereo not drawn), “inactive”; to `CC1CC(C)C(=O)C(C(O)CC2CC(=O)NC(=O)C2)C1` (stereo not drawn), “inactive”. To `COc1ccc([C@@]23CC[C@@H](O)C[C@@H]2N(C)CC3)cc1OC` belongs “inactive”; to `COc1ccc(CC2C(=O)OCC2Cc2ccc3c(c2)OCO3)cc1OC` (stereo not drawn), “inactive”.

For the origin of these results see PubChem BioAssay AID1347383 (Zoeller Lab, School of Medicine, Boston University, 2020).
